The list is not random: actives were taken first. Their share in the collection is about 12%.
HP1b binding inh = inhibitors of HP1-beta chromodomain binding to methylated histone tails; P83916; AlphaScreen HP1-beta / biotin-H3K9me3 peptide binding; Potency, µM (titrated, usually from 114 µM), for inactives: top-dose activity change, negative = inhibition, most hits filed as inhibitors; 390,000 tested, 0.56% active; AID 540317; also: nearly all actives have a fitted effect of over 70% in size
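Compound inhibition of the preformed complex between 50 nM HP1-beta and 50 nM biotinylated H3K9me3 peptide was read by AlphaScreen. Buffer was PBS pH 7.4 with 0.01% Tween-20. Incubations ran 30 min at room temperature, with 10 ug/mL donor/acceptor beads.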
BAZ2B inh = BAZ2B (human) inhibition | AlphaScreen BAZ2B-H3K14Ac peptide displacement | 360,000 tested, 4.4% active | Potency, µM (top dose mostly 114 µM), for inactives: at the highest dose activity change, negative = inhibition, usual class: inhibitors | AID 504333; also: % is scaled to controls: 0 for no effect and ±100 for the full control effect; nearly all actives have a fitted effect of over 60% in size
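Complex of BAZ2B and biotin-H3K14Ac (50 nM apiece) forms over 30 min at RT, then faces library compounds up to 110 uM for another 30 min; AlphaScreen beads added, 20 min dark incubation, luminescence read.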
L3MBTL1 inh = L3MBTL1 (human) inhibition; Q9Y468; AlphaScreen L3MBTL1–H3K9me1 peptide binding; Potency, µM (titrated, usually from 57.1 µM), for inactives: at the top dose activity, negative = inhibition, hits mostly inhibitors; 230,000 tested, 0.66% active; also: % is scaled to controls: 0 for no effect and ±100 for the full control effect; nearly all actives have a fitted effect of over 60% in size
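L3MBTL1 (50 nM) pre-complexed 30 min with biotinylated H3(1-15)K9me1 peptide (75 nM), then compounds added for 30 min at room temperature; AlphaScreen streptavidin donor/nickel chelate acceptor beads (10 ug/mL final) read after 30 min dark incubation.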
G9a block = inhibitors of human histone lysine methyltransferase G9a. Potency, µM (top dose mostly 102 µM), for inactives: at the highest dose activity, negative = inhibition, hits mostly inhibitors. 350,000 tested, 8.8% active. G9a H3K9 monomethylation, AlphaScreen, 2 h; also: % is scaled to controls: 0 for no effect and ±100 for the full control effect; nearly all actives have a fitted effect of over 75% in size
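AlphaScreen read-out: biotin-H3K9 peptide (500 nM) methylation by 20 nM enzyme with 20 uM SAM, 2 h at room temperature after 15 min compound preincubation; anti-monomethyl H3K9 antibody plus donor/acceptor beads, 10 min dark.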
Sfp inh = inhibitors of Bacillus subtilis Sfp phosphopantetheinyl transferase | Biochemical Sfp PPTase activity, qHTS | Potency, µM, for the others: largest response in the series, negative = inhibition, most hits filed as inhibitors | 310,000 tested, 3.5% active;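 also: the enzyme is Sfp with the accession as filed and its product quenches rhodamine fluorescence; 0% = enzyme reaction without inhibitor and -100% = no enzyme wells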
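Reaction rates are the 30-min fluorescence difference (ex 525, em 598 nm) in wells containing 15 nM Sfp, 5 uM rhodamine-CoA and 12.5 uM BHQ-2-YbbR at pH 7.6 with 10 mM MgCl2.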
JMJD2A Tudor = JMJD2A Tudor domain (human) inhibition. 390,000 tested, 4.4% active. Potency, µM (top dose mostly 114 µM), inactives show at the top dose activity change, negative = inhibition, most hits filed as inhibitors. AlphaScreen JMJD2A-Tudor / H3K4me3 peptide binding. AID 504339. O75164; also: % is scaled to controls: 0 for no effect and ±100 for the full control effect; nearly all actives have a fitted effect of over 50% in size
The depositor's hits bear a star; ? = inconclusive; · = no result given; ! = not confirmed by another sample; [ ] = another dose, or the depositor's remark. Calls follow the shape of the dose curve; as a rule, active = well fitted curve in the direction sought with a large enough effect; inconclusive = small, poorly fitted or top-dose-only effect, or another doubt; inactive = no such curve, though single readings can be large; an effect the other way counts as inactive or inconclusive. Potency is read from the fitted curve at half-maximal effect.

SMILES	HP1b binding inh	BAZ2B inh	L3MBTL1 inh	G9a block	Sfp inh	JMJD2A Tudor
O=c1cc2c(n[nH]1)CCCC2	22%	?	1%	?	6%	56µM*
Cc1ccc(-c2nnc3ccc(SCC(=O)OCc4ccccc4)nn23)cc1	12%[57 µM]	·	·	·	·	12%[57.1 µM]
Cc1nc(CC(=O)Nc2ccc(C(N)=O)cc2)cs1	25%	-5%	·	-3%[59 µM]	·	-16%
CCOc1ccc(-n2c(SCc3ccc([N+](=O)[O-])cc3)nnc2-c2ccc(OC)cc2)cc1	?	?	-5%	8.9µM*	-11%	?
Nc1ccccc1SCc1ccccc1	58%	11%	·	13%[59 µM]	-9%	-12%
N#Cc1c(Nc2ccccc2)sc(C(=O)c2ccc(F)cc2)c1N	31%	-29%	-4%	?	-15%	-20%
C=CCSC1=C(C#N)C(c2ccc(C(C)C)cc2)CC(=O)N1 (stereo not given)	0%	-4%	·	45µM*	45µM*	-29%
Cc1cc2c(s1)c1cnn(Cc3ccccc3C)c(=O)c1n2C	·	·	·	·	·	-2%
COc1ccc(-c2cc(C(=O)N3CCN(c4ccccc4)CC3)c3ccccc3n2)cc1OC	-11%	-36%	·	?	6%	?
Cc1ccc(S(=O)(=O)N/N=C\c2ccc([N+](=O)[O-])o2)cc1C	43%	-5%	·	79%	12%	-17%
CCn1c(O)c(C=Nc2ccccc2)n(-c2ccccc2)c1=S	1%	12%	·	7.9µM*	79µM*	11%[11.4 µM]
CC(C)C(=O)NC(c1cccs1)c1cc([N+](=O)[O-])c2cccnc2c1O (stereo not given)	0%	5µM*	10µM*	14µM*	?	16µM*
O=C(O)CCC(C(=O)O)n1c(O)c(C2=c3ccccc3=NC2=O)sc1=S (stereo not given)	0%	?	·	?	-28%	-14%
C#CCN1C(=O)S/C(=C/C=C/c2ccc(N(C)C)cc2)C1=O	20µM*	10µM*	?	8.9µM*	-11%	25µM*
CCS(=O)(=O)c1ccc2oc(SCC(=O)NC34CC5CC(CC(C5)C3)C4)nc2c1	19%	56µM*	·	-10%	-4%	-12%
Cc1cc2c(cc1S(=O)(=O)N(C)CC(=O)Nc1ccc(C#N)cc1)OCC(=O)N2	27%	-2%	·	6%[59 µM]	·	-2%
CN1C(=O)/C(=C\C=C2/CCCN2C)N(C)C1=S	2%	-35%	·	18µM*	-11%	-26%
Cc1ccc(CN2CCN(CC(=O)NCCCN3CCN(c4ccc(F)cc4)CC3)C2=O)cc1	6%	-36%	-2%	-8%	5%	-31%
O=C(Nc1ccc2c(c1)nc1n2CCN(C2CCCCC2)C1)NC1CCCCC1	·	-30%	-13%	?	-2%	·
COc1ccc(C2c3cc(OC)c(OC)cc3Cc3c4cc(OC)c(OC)cc4cc[n+]32)cc1OC (stereo not given)	·	·	·	·	-15%	·
CC(C)CC(=O)Nc1ccc(C(=O)CN2CCC(C)CC2)cc1	31%	7%	·	10µM*	?	-2%[57.1 µM]
O=C(NCCC(=O)N1CCN(S(=O)(=O)c2ccc(F)cc2)CC1)Nc1ccccc1	15%	8%	1%	-10%[12.7 µM]	·	-2%
O=C(Nc1cc(S(=O)(=O)Nc2ccc(Cl)cc2)ccc1O)c1ccc(S(=O)(=O)N2CCCCCC2)cc1	-18%	?	-7%	-115%[59 µM]	3.2µM*	-21%
COc1ccccc1NC(C)C(=O)N/N=C/c1ccccc1OCc1cccc(Br)c1 (stereo not given)	-6%	-37%	-12%	50µM*	7%	?
O=[N+]([O-])c1cccc2ccc(/C=C/c3ccc(C(F)(F)F)cc3)nc12	-20%	-6%	0%	35µM*	?	?
SMILES	HP1b binding inh	BAZ2B inh	L3MBTL1 inh	G9a block	Sfp inh	JMJD2A Tudor
COc1ccccc1CNS(=O)(=O)c1c(C)nc2sccn2c1=O	19%	-2%	8%	-1%[59 µM]	6%	-12%
CCC(C(=O)OC(C)C)c1ccc2ccccc2c1 (stereo not given)	102%	67%	16%	6%[0.501 µM]	·	46%
COc1cc(C(CCN2CCN(c3ccccc3)CC2)c2c(OC)cc(OC)c3c(C)cc(=O)oc23)cc(OC)c1OC (stereo not given)	-29%	?	·	-119%[59 µM]	?	?
O=C(CCSCc1ccc(Cl)cc1)N1CCN(c2ccccc2F)CC1	36%	3%	·	-12%[59 µM]	·	0%
COc1ccc(-n2nc3c(N4CCCC(C(=O)NCCc5ccccc5C)C4)nnc(C)c3c2C)cc1 (stereo not given)	34%	-19%	·	?	·	-11%
Cc1ccc(CCNC(=O)C23CN(Cc4ccccc4)CC2C(c2ccc([N+](=O)[O-])cc2)=NO3)cc1 (stereo not given)	-19%	-6%	12%	-14%[59 µM]	10µM*	?
O=C(NCCc1ccccc1)c1cc2sccc2n1Cc1ccccc1	-7%	89µM*	0%	3%	-1%	?
O=C(Cc1ccccc1Cl)NC1(O)C(=O)c2ccccc2C1=O	49%	0%	-10%	56µM*	7%	-2%
COC1OC(COC(=O)c2ccccc2)C(OC(=O)c2ccccc2)C1OC(=O)c1ccccc1 (stereo not given)	39%	12%	·	6%[2.33 µM]	-1%	5%
Cc1ccccc1OC1=NS(=O)(=O)c2ccccc21	14%	-32%	3%	?	11%	?
COc1ccc(N2CCN(C(C)C(=O)N(C)Cc3ccccc3)CC2)cc1 (stereo not given)	-10%	-13%	·	50µM*	8%	-21%
Cc1ccccc1C(=O)NNC(=O)C(C)N1C(=O)c2ccccc2C1=O (stereo not given)	20%	11%	-11%	11µM*	?	-14%
COc1ccc(C(=O)Nc2nc(-c3ccc(Br)cc3)ns2)cc1	54%	5%	·	9%[59 µM]	·	11%
O=c1cc(-c2ccccc2)cc(-c2ccccc2)n1CCCO	13%	-3%	1%	16%[2.33 µM]	·	-20%
CCOC(=O)c1c(NC(=O)CSc2nnc(CNc3ccc(OC)cc3)n2C)sc(C)c1C	20µM*	45µM*	·	?	-7%	50µM*
